Only some compounds are listed: those with a hit (about 6% of all), similar ones and a draw of the others.
D1 antag: antagonists of human D1 dopamine receptor; HEK293 TREx D1 cells, calcium flux, dopamine EC80; hits give low values; activity change, negative = inhibition, % at 10 µM; actives 3.2% (n = 360,000); in the data active means activity change below about -30%; further: on the % scale 0 is the no-effect control and ±100 the full control effect
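Kinetic fluorescence of a calcium dye serves as the read-out. D1-expressing Hek293 Trex cells, induced overnight at 30 C, are exposed to compound for 180 s before an EC80 dopamine addition, then read 180 s further.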
D1 PAM: human D1 dopamine receptor positive modulation; HEK293 TREx D1 cells, calcium flux, dopamine EC20 potentiation; actives 0.036% (n = 360,000); potentiation, % at 10 µM; AID 504651; P21728; in the data active means potentiation above about 30%; further: 0% is about no effect
DRD3 agonist: activates the human D3 dopamine receptor; P35462; max activation, %; D3R DiscoveRx beta-arrestin cells, luminescence, 90 min; actives 0.58% (n = 410,000); in the data active means max activation above about 30%; further: 0% is about no effect
Target sequence (P35462 whole entry, looked up): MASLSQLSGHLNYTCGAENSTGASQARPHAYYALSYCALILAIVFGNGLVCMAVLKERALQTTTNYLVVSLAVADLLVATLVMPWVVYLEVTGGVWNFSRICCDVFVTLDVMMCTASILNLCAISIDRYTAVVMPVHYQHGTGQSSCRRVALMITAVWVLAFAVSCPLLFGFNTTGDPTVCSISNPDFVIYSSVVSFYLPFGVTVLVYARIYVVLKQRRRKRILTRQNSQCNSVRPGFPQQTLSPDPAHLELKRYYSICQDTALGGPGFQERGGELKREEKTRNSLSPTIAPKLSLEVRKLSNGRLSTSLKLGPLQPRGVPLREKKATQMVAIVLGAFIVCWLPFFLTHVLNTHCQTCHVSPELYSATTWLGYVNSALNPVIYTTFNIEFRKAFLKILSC
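Cells at 1500/well, incubated overnight, then treated with pinned compounds (dopamine as control) for 90 min at 37 degrees C. DiscoveRx reagent added for 30 - 60 minutes at room temperature; luminescence read.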
DRD3 antagonist: D3 dopamine receptor (human) antagonism | P35462 | D3R cells, DiscoveRx beta-arrestin luminescence, antagonist mode; hits give low values | actives 2.5% (n = 360,000) | max response, negative = inhibition, %; in the data active means max response below about -50%; inconclusive means no clear call, values can overlap the other calls; further: on the % scale 0 is the no-effect control and ±100 the full control effect
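Cells expressing the human receptor were seeded at 1500 cells/well, incubated overnight at 37 degrees C in 5% CO2, then exposed to library compounds with dopamine controls for 90 minutes at 37 degrees C before luminescent detection.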
D1 agonist: activates the human D1 dopamine receptor; P21728; HEK293 T-REx D1 cells, calcium flux, agonist mode; activation, % at 2 µM; actives 1% (n = 360,000); AID 504660; in the data active means activation above about 30%; further: 0% is about no effect
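Tetracycline-induced HEK293 TREx D1 cells, force-coupled to calcium signalling, were dye-loaded with a no-wash calcium kit. Compound was pin-added after a 10 s baseline. Fluorescence was read kinetically at 1 cycle/s for 180 s, with calcium rises flagged as agonism.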
Active calls of the source: *; ? = inconclusive; . = no result shown; ! = repeats disagree.

SMILES	D1 antag	D1 PAM	DRD3 agonist	DRD3 antagonist	D1 agonist
O=C(Nc1ccc(NC(=O)c2ccc(Cl)c(S(=O)(=O)N3CCOCC3)c2)cc1)c1ccccc1	3	-1	4	-5	9
CCOc1ccc2oc(C(=O)Nc3ccc(N4CCOCC4)cc3)c(C)c2c1	-6	-6	5	28	1
c1ccc(CNCCCNCCCCNCCCNCc2ccccc2)cc1	.	.	-2	22	.
O=C(NCC1CCCO1)c1ccc(OC2CCN(C(=O)C3CC3)CC2)cc1 (centres undefined)	-34*	3	-4	14	0
CCCOc1ccc(F)cc1-c1cc(C(=O)NCc2ccccc2)[nH]n1	.	.	-19	-99*	.
Cc1cc(N2CCN(S(=O)(=O)c3ccccc3)CC2)c2ccccc2n1	-35*	-3	2	4	11
Clc1cccc(OCCCCN2CCCCC2)c1	-4	-6	-2	?	5
Nc1c(C(=O)NCc2ccco2)c2nc3ccccc3nc2n1CCc1ccccc1	-10	-2	6	44	8
COc1ccc(Cc2nc3ccc(C(=O)N(C)CCCN4CCOCC4)cc3o2)cc1	-49*	-3	-4	19	4
CC1CN(C(=O)CSc2nnc(-c3ccccc3)o2)CC(C)O1 (centres undefined)	2	3	5	18	0
COc1ccccc1CNC1CCN(Cc2ccccc2)CC1	-3	-3	-8	0	4
Fc1ccc(CNC(=S)Nc2ccc(Cl)cc2Cl)cc1	-38*	-12	1	9	24
Cc1ccccc1CNc1ncnc2c1ncn2[C@@H]1O[C@H](CO)[C@@H](O)[C@H]1O	.	.	-9	.	.
COc1cc(C(=O)Nc2ccc(-c3nc4cc(C)c(C)cc4o3)cc2)cc(OC)c1OC	-9	0	9	.	0
O=C(Nc1ccc(C(=O)NCCCN2CCN(c3ccc(F)cc3)CC2)cc1)C1=CSCCO1	-78*	-17	-22	-92*	62*
COc1cc(CN(CCN(C)C)Cc2ccccc2)ccc1OCc1ccccc1	-76*	-17	-9	-11	25
O=C(O)/C=C1\NC(=O)c2ccccc21	-2	0	-3	0	3
Cc1cc(C(=O)OCC(=O)NCCc2ccccc2)c2ccccc2n1	-16	.	51*	-14	13
COc1ccc(NC(=O)NCCCN2CCN(c3cc(C)ccc3C)CC2)cc1	2	-9	-6	-108*	-1
CCN(C(=O)Cn1ncc2c1-c1cc(C)ccc1OC2)c1cc(Cl)ccc1OC	50	11	1	.	-1
CN1CCN(C(=O)c2ccc3c(c2)NC(=O)/C(=C/c2ccccc2)S3)CC1	-26	-10	-9	-21	10
COc1ccc(-c2[nH]c(-c3ccc(O)cc3)nc2-c2ccccc2)cc1	24	-2	-8	.	6
O=c1n(-c2ccccc2)c(=O)n2n1CCC2	5	-2	1	16	1
O=Cc1ccc2ccc3cccnc3c2n1	12	-1	-17	-14	0
Cn1c(C(=O)NN)cc2cc(Oc3ccccc3)ccc21	-46*	-5	2	87	5
SMILES	D1 antag	D1 PAM	DRD3 agonist	DRD3 antagonist	D1 agonist
O=C(Nc1cccnc1)c1ccc(CN2CCc3ccccc3C2)cc1	4	-2	-13	-74*	4
CC1CCC(Nc2nc3c(-c4ccc(Cl)cc4)nnn3c3ccccc23)CC1 (centres undefined)	8	0	2	.	0
CC(=O)N1c2ccccc2CC1C(=O)N1CCN(c2cc(Cl)ccc2C)CC1 (centres undefined)	6	0	-7	.	0
CC(=O)Nc1ccc(S(=O)(=O)NCCSCc2ccc(Cl)cc2Cl)cc1	-31*	-7	-4	32	15
COc1ccc(C(=O)Nc2ccc(O)c3ccccc23)cc1	.	.	-16	-6	.
O=C(NC1CC(=O)N(c2ccc(Cl)cc2)C1)c1ccc(S(=O)(=O)N2CCOCC2)cc1 (centres undefined)	.	-2	5	.	0
COc1ccc(OC)c(-c2nc(C(=O)NC3CCN(Cc4ccccc4)CC3)cc3c2[nH]c2ccccc23)c1	2	-1	-60	-125*	2
CCOc1ccc(-n2c(N)c(C(=O)NCc3ccco3)c3nc4ccccc4nc32)cc1	-6	3	-13	-79*	3
O=C1CCN(Cc2ccccc2)C=C1c1ccc(Cl)cc1	.	.	-3	0	.
Cc1ccc(C)c(S(=O)(=O)c2cn(Cc3ccccc3)c3cc(N4CCCC4)c(F)cc3c2=O)c1	-35*	-2	-25	.	2
COc1ccc(C2(C)NC(=O)N(CC(=O)NC3CCCC3)C2=O)cc1OC (centres undefined)	1	-4	-9	2	3
CC(Sc1nc(N)cc(=O)[nH]1)C(=O)Nc1nc2c(s1)CCCC2 (centres undefined)	-41*	-7	-2	-3	3
CC(O)(c1cccc(F)c1)c1nc(-c2ccccc2)cs1 (centres undefined)	.	.	-12	-89*	.
COC(=O)c1c(Oc2ccc(OC)cc2)nnc(-c2ccccc2)c1-c1ccccc1	-13	-2	7	.	6
COc1ccc2oc(C(=O)Nc3ccc(S(=O)(=O)N(C)C4CCN(C)CC4)cc3)c(C)c2c1	-49*	-11	-17	-27	37*
O=C(Nc1nnc(-c2ccc(Cl)cc2)o1)Nc1ccccc1Cl	-4	0	-3	15	1
COc1cccc(CNS(=O)(=O)c2ccc3c(c2)N(C(C)=O)CCO3)c1	-90*	-8	-10	-4	0
Cc1ccc(C)c(-n2c(CCC(=O)O)ccc2-c2ccc(Cl)cc2)c1	-32*	-2	1	.	23
COc1ccc(NC2=Nc3ccccc3CC2)cc1	2	-7	-34	-56*	2
CN(C)CCCNC(=O)C(=O)Nc1ccc2c(c1)N(S(=O)(=O)c1cccs1)CCC2	7	-5	-10	3	5
CCOC(=O)c1ccccc1NC(=O)CN(c1ccccc1OC)S(=O)(=O)c1ccc(C)cc1	-10	-1	-2	.	6
N#C/C(=C\c1c(N2CCCCC2)nc2ccccn2c1=O)S(=O)(=O)c1ccccc1	-8	-1	-2	-5	4
COc1ccc(-c2cn(Cc3ccc4ccccc4c3)nn2)cc1	-32*	-3	6	-10	7
O=C(COc1ccc(Cl)cc1)Nc1nnc(C2=COCCO2)o1	24	-3	-12	-29	-2
COc1ccccc1N1CCN(C(=O)c2cc(-c3ccc(C)cc3)on2)CC1	-45*	-4	4	23	2

Assay outcomes (PubChem BioAssay)
